We go through 17 molecules from PMC5540273 (PLoS ONE, 2017).

Each structure is given as a SMILES string. Values joined by “and” are separate entries in the source; they are usually repeats but may differ in a detail not shown here. Equal entries are not always repeated. Where two headings read alike, the source gives them in different places.

The subject of one assay is KIT-autoinhibited. The conditions noted are these: concentration: 1 μM, replicates: in singlicate, n = 1.
The subject of the next assay is KIT. The conditions noted are these: concentration: 1 μM, replicates: in singlicate, n = 1.
The test system of another assay is LATS1. The conditions noted are these: concentration: 1 μM, replicates: in singlicate, n = 1.
The subject of another assay is LATS2. As to conditions: concentration: 1 μM, replicates: in singlicate, n = 1.
In another assay the test system is LCK. As to conditions: concentration: 1 μM, replicates: in singlicate, n = 1.
A further assay relates to LIMK1. The conditions noted are these: concentration: 1 μM, replicates: in singlicate; n = 1.
The next assay has as its system LIMK2. The conditions noted are these: concentration: 1 μM, replicates: in singlicate, n = 1.
Another assay has as its system T1, LKB1.
T1 construct: gene STK11
The conditions noted are these: concentration: 1 μM, replicates: in singlicate, n = 1.

For a further assay, the system named is T2, LOK.
T2 construct: gene STK10
As to conditions: concentration: 1 μM, replicates: in singlicate, n = 1.

For another assay, the system named is LRRK2. As to conditions: concentration: 1 μM, replicates: in singlicate, n = 1.
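Note: KINOMEscan kinase panel screen.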

Take `C[C@@H](Oc1cc(-n2cnc3ccc(NC(=O)NC(C)(C)C)cc32)sc1C(N)=O)c1ccccc1Cl` [GSK346294]: the “%Inh” value was 1% with KIT-autoinhibited; 20% with KIT; 0% in the assay with LATS1; 12% in the assay with LATS2; 37% with LCK; 0% with LIMK1. The “%Inh” value came to 25% with LIMK2, 4% with LKB1, 36% in the assay on LOK and 0% in the assay with LRRK2.
As to `CC(=O)Nc1ccc(COc2ccc(Nc3ccnc4cc(-c5ccccn5)ccc34)cc2)cc1.Cl` [GW440148], the “%Inh” value in the assay on KIT-autoinhibited was 72%; in the assay on KIT it was 100%; with LATS1, 0%; in the assay with LATS2 it was 0%; in the assay with LCK, 31%; with LIMK1, 0%. Also, the “%Inh” value turned out to be 0% with LIMK2, 20% with LKB1, 7% in the assay on LOK and 0% in the assay with LRRK2.
Regarding `CCn1cnc2c(N)ncnc21` [GW345098], the “%Inh” value stood at 7% with KIT-autoinhibited; 20% in the assay with KIT; 0% in the assay on LATS1; 21% with LATS2; 5% in the assay with LCK; 26% in the assay with LIMK1. Further, the “%Inh” value in the assay on LIMK2 is 27%; in the assay on LKB1 it was 26%; in the assay on LOK, 25%; with LRRK2, 0%.
With `NS(=O)(=O)c1cccc(-c2ccc3ncc(N4CCOCC4)nc3c2)c1` [GSK1535721], the “%Inh” value turned out to be 15% with KIT-autoinhibited; 14% in the assay with KIT; 0% in the assay on LATS1; 9% in the assay with LATS2; 0% in the assay with LCK; 0% in the assay with LIMK1. The “%Inh” value was 15% with LIMK2, 3% in the assay on LKB1, 0% in the assay with LOK and 0% in the assay on LRRK2.
For `[2H]C([2H])(c1cccc(C(F)(F)F)c1C)n1ccn2c(=O)nc(N3CCOCC3)cc12` [GSK2336394], the “%Inh” value with KIT-autoinhibited was determined as 0%; with KIT it was 14%; in the assay with LATS1 it was 11%; in the assay with LATS2, 0%; in the assay on LCK, 25%; in the assay on LIMK1, 15%. Besides, the “%Inh” value in the assay with LIMK2, in the assay with LKB1, in the assay on LOK and in the assay on LRRK2 was 0% each time.
As for `NCCNS(=O)(=O)c1ccc(-c2ccnc3[nH]ccc23)cc1` [GSK977617], the “%Inh” value with KIT-autoinhibited (1 µM) was 0% and 21%; in the assay with KIT (1 µM), 44% and 28%; with LATS1 (1 µM) it was 75% and 70%; in the assay with LATS2 (1 µM), 95.8% and 95.9%; in the assay on LCK (1 µM) it was 38% and 3%; in the assay with LIMK1 it was 0%. For the same molecule, the “%Inh” value is 6% and 12% with LIMK2 (1 µM); 0% and 2% in the assay with LKB1 (1 µM); 12% and 0% in the assay with LOK (1 µM); 17% and 0% in the assay on LRRK2 (1 µM).
As for `COC(=O)Nc1nc2cc(Oc3ccc(NC(=O)Nc4cc(F)ccc4F)cc3)ccc2[nH]1.Cl` [GW701424], the “%Inh” value with KIT-autoinhibited is given as 30%; in the assay on KIT it was 100%; in the assay on LATS1, 0%; in the assay with LATS2, 0%; with LCK it was 57%; in the assay with LIMK1 it was 0%. Further, the “%Inh” value in the assay on LIMK2 was 0%; with LKB1 it was 0%; with LOK, 98.4%; with LRRK2 it was 0%.
For `CNc1ncnc2[nH]ncc12` [SKF-18355], the “%Inh” value in the assay on KIT-autoinhibited came out at 20%; with KIT, 18%; with LATS1 it was 0%; in the assay with LATS2 it was 0%; in the assay on LCK, 6%; in the assay with LIMK1 it was 0%. Further, the “%Inh” value in the assay on LIMK2 worked out at 0%; in the assay with LKB1 it was 38%; in the assay on LOK it was 0%; in the assay with LRRK2, 0%.
Take `O=C(c1ccc(-c2cc(-c3c[nH]nc3-c3ccccn3)ccn2)cc1)N1CCOCC1` [GW812171]: the “%Inh” value with KIT-autoinhibited is given as 29%; in the assay on KIT, 0%; with LATS1, 0%; in the assay with LATS2 it was 0%; in the assay with LCK, 0%; in the assay on LIMK1, 0%. Also, the “%Inh” value in the assay with LIMK2 is listed as 0%; in the assay on LKB1, 0%; in the assay on LOK, 28%; in the assay with LRRK2 it was 0%.
`CC(C)(C)n1cnc2c(N)ncnc21` [SKF-97359]: the “%Inh” value in the assay with KIT-autoinhibited worked out at 30%; in the assay on KIT, 0%; in the assay on LATS1, 24%; in the assay with LATS2, 0%; in the assay on LCK it was 0%; with LIMK1, 0%. Besides, the “%Inh” value with LIMK2 is reported as 0%; in the assay on LKB1 it was 56%; in the assay on LOK it was 0%; in the assay with LRRK2, 0%.
As for `COc1ccc(S(=O)(=O)NC2CCN(c3cc(C)nc(Nc4cccc(C#N)c4)n3)CC2)cc1.O=C(O)C(F)(F)F` [GSK1653539], the “%Inh” value is on record as 0% with KIT-autoinhibited; 8% with KIT; 0% with LATS1; 25% with LATS2; 8% in the assay with LCK; 0% in the assay with LIMK1. The “%Inh” value with LIMK2 is 7%; in the assay with LKB1, 7%; with LOK, 0%; in the assay with LRRK2, 0%.
With `Cc1c2ccc(N(C)c3ccnc(Nc4cccc(S(N)(=O)=O)c4)n3)cc2nn1Cc1ccccc1.Cl.Cl` [GW787226], the “%Inh” value in the assay with KIT-autoinhibited is given as 86%; with KIT it was 99.9%; with LATS1, 6%; with LATS2 it was 0%; in the assay on LCK it was 90.7%; in the assay on LIMK1, 89%. Also, the “%Inh” value in the assay with LIMK2 came to 73%; in the assay on LKB1, 48%; in the assay with LOK, 98.4%; in the assay with LRRK2, 0%.
For the molecule `O=C(NCCNc1ccnc(Nc2ccc(F)cc2)n1)c1cc2ccccc2s1` [GSK1379874], the “%Inh” value with KIT-autoinhibited was determined as 0%; in the assay on KIT, 0%; in the assay on LATS1 it was 0%; in the assay with LATS2 it was 0%; in the assay on LCK, 12%; in the assay with LIMK1 it was 0%. Moreover, the “%Inh” value turned out to be 25% with LIMK2, 1% in the assay with LKB1, 0% in the assay on LOK and 0% in the assay with LRRK2.
For `Cn1ccc2ncnc(Oc3ccc(NC(=O)Nc4ccncc4)c(Cl)c3)c21`, the “%Inh” value in the assay on KIT-autoinhibited was found to be 0%; in the assay on KIT it was 74%; in the assay on LATS1 it was 0%; in the assay on LATS2, 0%; with LCK, 0%; with LIMK1 it was 0%. Moreover, the “%Inh” value was 0% in the assay with LIMK2, 13% in the assay on LKB1, 14% in the assay with LOK and 0% with LRRK2.
For `O=C1NC(=O)C(N2CCc3ccccc32)=C1c1cccc(Cl)c1` [SB-408010], the “%Inh” value is reported as 0% with KIT-autoinhibited; 13% in the assay with KIT; 0% in the assay with LATS1; 10% in the assay with LATS2; 10% with LCK; 0% in the assay with LIMK1. Besides, the “%Inh” value is reported as 0% with LIMK2, 0% in the assay with LKB1, 0% with LOK and 9% in the assay on LRRK2.
In the case of `CN(C1=C(c2ccccc2)C(=O)NC1=O)c1ccccc1` [SB-334860], the “%Inh” value in the assay on KIT-autoinhibited came out at 0%; with KIT, 16%; in the assay with LATS1, 0%; with LATS2, 14%; in the assay with LCK, 20%; with LIMK1, 15%. Besides, the “%Inh” value with LIMK2 stood at 20%; in the assay with LKB1 it was 5%; with LOK it was 1%; in the assay on LRRK2 it was 0%.
With `Cc1c(Cn2c(C)nn3c(=O)cc(N4CCOC(C)C4)nc23)cccc1C(F)(F)F` (centres unmarked) [GSK2344444], the “%Inh” value in the assay with KIT-autoinhibited is listed as 4%; in the assay with KIT, 1%; in the assay with LATS1 it was 0%; in the assay with LATS2, 0%; in the assay on LCK, 20%; in the assay with LIMK1, 0%. The “%Inh” value is listed as 11% in the assay on LIMK2, 0% in the assay on LKB1, 0% in the assay with LOK and 25% in the assay on LRRK2.
